Results filed as inconclusive are left out. The source made the active and inactive calls. Unless noted, calls come from the whole dose curve; as a rule, active = well fitted curve in the direction sought with a large enough effect in the repeat runs; inconclusive = weak or mixed curves; inactive = no such curve, though single readings can be large; an effect the other way counts as inactive or inconclusive.
Legend:
[1] = qHTS assay to identify small molecule antagonists of the estrogen related receptor (ERR) signaling pathway from Tox21 library - cell viability counter screen (AID 1224834); note: nearly all actives have a fitted effect of over 30% in size
In short: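 ERR reporter cells were plated 6 h before compound addition, then exposed to test compounds in DMSO for 17.5 h at 37 C. Viability was read as CellTiter-Fluor fluorescence after a 30-minute incubation at 37 C.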

[2] = target: Luciferin 4-monooxygenase (Photinus pyralis) (UniProt P08659); assay: qHTS assay to identify small molecule inhibitors of firefly luciferase (AID 1224835); note: nearly all actives have a fitted effect of over 25% in size; note: potency is the fitted concentration of half-maximal effect
Luciferin 4-monooxygenase (Photinus pyralis), sequence (P08659 whole entry, looked up): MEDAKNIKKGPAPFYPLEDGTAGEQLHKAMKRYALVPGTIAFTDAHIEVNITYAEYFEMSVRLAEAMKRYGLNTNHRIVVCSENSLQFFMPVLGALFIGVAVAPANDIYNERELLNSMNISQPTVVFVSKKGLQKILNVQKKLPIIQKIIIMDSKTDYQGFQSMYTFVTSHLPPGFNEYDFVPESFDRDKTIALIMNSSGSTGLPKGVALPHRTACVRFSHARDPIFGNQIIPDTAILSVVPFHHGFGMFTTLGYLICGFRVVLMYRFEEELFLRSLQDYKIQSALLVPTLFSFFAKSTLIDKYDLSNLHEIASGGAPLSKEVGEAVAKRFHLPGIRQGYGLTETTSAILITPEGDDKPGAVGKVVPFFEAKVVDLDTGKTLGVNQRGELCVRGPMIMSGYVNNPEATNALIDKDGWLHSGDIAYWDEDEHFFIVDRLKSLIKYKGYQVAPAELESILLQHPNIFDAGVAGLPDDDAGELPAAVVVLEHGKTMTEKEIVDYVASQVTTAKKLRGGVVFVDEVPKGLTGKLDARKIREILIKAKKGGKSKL
In short: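 Biochemical qHTS: compounds run as interplate titrations against purified firefly enzyme, with D-luciferin and ATP each at its KM concentration. Light output recorded by CCD imaging.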

[3] = qHTS assay to identify small molecule agonists of the constitutive androstane receptor (CAR) signaling pathway - cell viability counter screen (AID 1224836); note: nearly all actives have a fitted effect of over 45% in size
In short: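 23 h treatment, 37 C, 5% CO2. Cell line: HepG2 stably expressing hCAR with a CYP2B6-2.2kb construct. Co-treatment: PK11195, 0.75 uM final. Read-out: CellTiter-Fluor fluorescence intensity.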

[4] = qHTS assay to identify small molecule antagonists of the constitutive androstane receptor (CAR) signaling pathway - cell viability counter screen (AID 1224837); note: nearly all actives have a fitted effect of over 45% in size
In short: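 HepG2 cells stably expressing hCAR and a CYP2B6-2.2kb reporter were plated and pre-incubated 4 hr at 37 C/5% CO2, then given compounds at 15 concentrations plus 50 nM CITCO (final). After 23 hr, viability was read by CellTiter-Fluor fluorescence.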

[5] = target: Nuclear receptor subfamily 1 group I member 3 (Homo sapiens) (UniProt Q14994); assay: qHTS assay to identify small molecule antagonists of the constitutive androstane receptor (CAR) signaling pathway (AID 1224838); note: nearly all actives have a fitted effect of over 40% in size
Nuclear receptor subfamily 1 group I member 3 (Homo sapiens), sequence (Q14994 whole entry, looked up): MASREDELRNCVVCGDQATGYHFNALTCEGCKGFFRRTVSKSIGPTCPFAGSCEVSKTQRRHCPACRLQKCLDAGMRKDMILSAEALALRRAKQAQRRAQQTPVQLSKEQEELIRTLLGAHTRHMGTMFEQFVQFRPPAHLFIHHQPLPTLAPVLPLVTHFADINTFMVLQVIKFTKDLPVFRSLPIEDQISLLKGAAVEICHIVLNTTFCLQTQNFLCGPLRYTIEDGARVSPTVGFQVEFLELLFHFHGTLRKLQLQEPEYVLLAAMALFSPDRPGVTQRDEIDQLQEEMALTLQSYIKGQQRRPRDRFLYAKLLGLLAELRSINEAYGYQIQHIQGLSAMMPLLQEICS
In short: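 HepG2 cells stably co-transfected with hCAR and a CYP2B6-2.2kb luciferase reporter were seeded 4 h before compound addition at 15 concentrations. Cells were stimulated with 50 nM CITCO (final) for 24 h at 37 C; luciferase luminescence was then read.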

[6] = target: Nuclear receptor subfamily 1 group I member 3 (Homo sapiens) (UniProt Q14994); assay: qHTS assay to identify small molecule agonists of the constitutive androstane receptor (CAR) signaling pathway (AID 1224839); note: nearly all actives have a fitted effect of over 15% in size; note: potency is the fitted concentration of half-maximal effect;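 for activation: HepG2 cells stably carrying human CAR and a CYP2B6 luciferase reporter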
In short: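 Compounds tested at 15 concentrations on HepG2 cells stably harbouring hCAR and CYP2B6-2.2kb reporter constructs, co-treated with PK11195 (0.75 uM final), 24 h at 37 C; luminescent reporter signal quantified.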

[7] = qHTS assay to identify small molecule antagonists of the estrogen related receptor signaling pathway with the pleiotropic PPARgamma coactivator (PGC) from Tox21 10K library - cell viability counter screen (AID 1224840; active = well fitted cell-killing curve with a large enough effect in the repeat runs, not every such curve was filed as active; note: nearly all actives have a fitted effect of over 40% in size)
In short: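 PGC/ERR cells were seeded at 2,000 cells/well and left 6 hours at 37 C/5% CO2 before pin-tool addition of compounds in DMSO. After 17.5 hours at 37 C, CellTiter-Fluor was added and fluorescence read 30 minutes later.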

[8] = qHTS assay to identify small molecule antagonists of the estrogen related receptor signaling pathway with the pleiotropic PPARgamma coactivator (PGC) from Tox21 10K library (AID 1224841; call rule not given here; note: actives are mostly falling curves and most rising ones were filed inactive; nearly all actives have a fitted effect of over 50% in size)
In short: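 PGC/ERR reporter cells were seeded at 2,000 cells/well and held 6 hours at 37 C/5% CO2 before pin-tool addition of compounds in DMSO. After 18 hours at 37 C, One-Glo was added and luminescence read after 30 minutes at room temperature.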

[9] = target: Thyrotropin receptor (Homo sapiens) (UniProt P16473); assay: qHTS assay to identify small molecule agonists of the thyroid stimulating hormone receptor (TSHR) signaling pathway (AID 1224843; calls by dose curve; note: nearly all actives have a fitted effect of over 45% in size)
Thyrotropin receptor (Homo sapiens), sequence (P16473 whole entry, looked up): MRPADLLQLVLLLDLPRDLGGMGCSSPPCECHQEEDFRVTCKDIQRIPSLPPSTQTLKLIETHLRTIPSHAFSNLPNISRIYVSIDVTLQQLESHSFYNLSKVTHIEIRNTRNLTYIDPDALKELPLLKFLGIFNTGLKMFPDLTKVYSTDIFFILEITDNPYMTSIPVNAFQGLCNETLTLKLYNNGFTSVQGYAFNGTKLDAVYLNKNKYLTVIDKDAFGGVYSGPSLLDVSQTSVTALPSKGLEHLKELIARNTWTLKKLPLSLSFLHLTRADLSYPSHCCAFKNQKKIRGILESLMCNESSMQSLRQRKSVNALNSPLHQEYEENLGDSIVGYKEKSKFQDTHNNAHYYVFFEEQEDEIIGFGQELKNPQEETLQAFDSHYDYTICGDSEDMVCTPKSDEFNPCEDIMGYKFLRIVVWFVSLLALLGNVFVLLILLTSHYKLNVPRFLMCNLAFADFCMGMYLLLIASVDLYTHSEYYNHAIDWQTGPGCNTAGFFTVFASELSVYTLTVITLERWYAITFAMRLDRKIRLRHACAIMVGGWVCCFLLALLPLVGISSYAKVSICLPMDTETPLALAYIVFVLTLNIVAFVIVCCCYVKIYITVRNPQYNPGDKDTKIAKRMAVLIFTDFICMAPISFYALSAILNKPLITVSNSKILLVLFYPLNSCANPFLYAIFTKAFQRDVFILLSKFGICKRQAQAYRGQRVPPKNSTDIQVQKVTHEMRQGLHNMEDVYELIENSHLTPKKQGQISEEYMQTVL
In short: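 Steps: seed 800 TSHR-HEK293 cells per well; add test compound and hold 30 min at ambient temperature; dispense cAMP-d2 then anti-cAMP cryptate; incubate 1 h at ambient; measure fluorescence intensity.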

[10] = qHTS assay to identify small molecule agonists of the hypoxia (HIF-1) signaling pathway - cell viability counter screen (AID 1224844; calls by dose curve; note: nearly all actives have a fitted effect of over 50% in size)
In short: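 HRE-bla ME-180 cells in medium with 0.5% dialyzed FBS were preincubated 5 hrs at 37C, exposed to compounds for 17 hrs, then viability was read as CellTiter-Glo luminescence after 30 min at room temperature, in the reporter wells.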

[11] = qHTS assay to identify small molecule agonists of the hypoxia (HIF-1) signaling pathway (AID 1224846; active = well fitted activation curve with a large enough effect in the signal ratio in the repeat runs, not every such curve was filed as active; the % refers to the signal ratio)
In short: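 HRE-bla ME-180 cells (beta-lactamase reporter under hypoxia response element) were plated at 2,000 cells/well in medium with 0.5% dialyzed FBS, rested 5 hrs, then given compounds in DMSO for 17 hrs at 37C, 5% CO2. Reporter induction was read with CCF4-AM FRET substrate.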

[12] = qHTS assay to identify small molecule agonists of H2AX - cell viability counter screen (AID 1224847; calls by dose curve; note: top concentration of the series differs between compounds; nearly all actives have a fitted effect of over 30% in size)
In short: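 Compounds tested at 15 concentrations were incubated 3 hr at 37C with wild-type CHO-K1 cells; cellular ATP-based luminescence (CellTiter-Glo) indicated viability.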

[13] = qHTS assay to identify small molecule antagonists of the estrogen related receptor (ERR) signaling pathway from Tox21 library (AID 1224848); note: nearly all actives have a fitted effect of over 50% in size
In short: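 Luminescent reporter read-out (ONE-Glo) from NTP's ERR cell line after 18 h treatment at 37 C with DMSO-dissolved Tox21 compounds; cells pre-plated 6 h beforehand at 2,000 per well.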

[14] = qHTS assay to identify small molecule agonists of the estrogen related receptor (ERR) signaling pathway from Tox21 library (AID 1224849; calls by dose curve; note: nearly all actives have a fitted effect of over 15% in size); settings: ERR reporter cell line, ONE-Glo luciferase, 18 h; at 92.4 µM (top of the series) unless noted
In short: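 ERR reporter cell line (NTP) seeded, rested 6 h at 37 C/5% CO2, then pinned with Tox21 compounds in DMSO. After 18 h at 37 C, ONE-Glo luciferase luminescence was read following 30 min at room temperature.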

[15] = qHTS RealTime-Glo MT Cell Viability Assay in HEK293 cells - 32 hour (AID 1224868); note: top concentration of the series differs between compounds; nearly all actives have a fitted effect of over 50% in size
In short: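 Quantitative high-throughput screen of the Tox21 10K library in HEK293: cells and RealTime-Glo reagents plated together, compound added at 5 h, luminescence monitored through 40 h at 37 C.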

[16] = A CellTox Green Cytotoxicity Assay to monitor cytotoxicity in HEK293 cells - 0 hour (AID 1224869); note: nearly all actives have a fitted effect of over 50% in size
In short: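 HEK293 cells premixed with CellTox Green dye were seeded at 600 cells/well and left 5 h at 37 C/5% CO2 before pin transfer of 23 nL compound in DMSO. Fluorescence from dye bound to dead-cell DNA was read during 40 h treatment.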

[17] = qHTS RealTime-Glo MT Cell Viability Assay in HepG2 cells - 40 hour (AID 1224870); note: nearly all actives have a fitted effect of over 50% in size
In short: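 HepG2 cells (600/well) mixed with RealTime-Glo MT reagent, settled 5 h at 37 C/5% CO2 before compound addition. Nonlytic NanoLuc luminescence from viable-cell prosubstrate reduction read repeatedly during 40 h treatment at 37 C.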

[18] = qHTS assay to identify small molecule agonists of the estrogen related receptor signaling pathway with the pleiotropic PPARgamma coactivator (PGC) from Tox21 10K library (AID 1224842); note: nearly all actives have a fitted effect of over 15% in size; note: potency is the fitted concentration of half-maximal effect
In short: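 PGC/ERR reporter cell line, 2,000 cells per well, incubated 6 h at 37 C before 23 nL compound in DMSO was added. After 18 h at 37 C, One-Glo luminescence read following 30 min at room temperature.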

[19] = qHTS assay to identify small molecule agonists of H2AX (AID 1224845; active = well fitted activation curve with a large enough effect in the signal ratio in the repeat runs, not every such curve was filed as active; the % refers to the signal ratio)
In short: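 Wild-type CHO-K1 cells, plated overnight, exposed 3hr at 37C to 15 concentrations (0.76% DMSO final). Lysed, then HTRF anti-pH2AX (S139) cryptate and anti-H2AX-d2 antibodies, 24 hr room temperature; 665/620 nm emission read.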

[20] = qHTS RealTime-Glo MT Cell Viability Assay in HepG2 cells - 24 hour (AID 1224867); note: nearly all actives have a fitted effect of over 50% in size
In short: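 Compound treatment began 5 h after plating HepG2 cells (600/well) with NanoLuc luciferase and prosubstrate. Plates stayed at 37 C for 40 h; luminescence was captured at six time points, 0 h through 40 h.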
% is set by controls: 0 for no effect and ±100 for the full control effect.

Cn1sc(Cl)cc1=O
inactive: Potency [1] | Potency [2] | Potency [3] | Potency [4] | Potency [5] | Potency [6] | Potency [7] | Potency [8] | Potency [9] | Potency [10] | outcome [11] | Potency [12] | Potency [13] | activity change, positive = activation [14] 1.6% | Potency [15] | Potency [16] | Potency [17]

Cc1ccc(N)cc1C
inactive: Potency [1] | Potency [2] | Potency [3] | Potency [4] | Potency [5] | Potency [7] | Potency [8] | Potency [9] | Potency [19] | outcome [11] | Potency [12] | Potency [20] | Potency [15] | Potency [16]
active: Potency [6] 4.9 µM | Potency [18] 3.47 µM | activity change, positive = activation [14] 19.9%

O=C=Nc1ccc(Cl)cc1
inactive: Potency [1] | Potency [3] | Potency [4] | Potency [5] | Potency [7] | Potency [19] | Potency [12] | Potency [20] | Potency [15] | Potency [16] | Potency [17]
active: Potency [2] 5.64 µM | Potency [6] 6.86 µM

CCCCOC(=O)c1ccccc1C(=O)OCc1ccccc1
inactive: Potency [1] | Potency [2] | Potency [3] | Potency [4] | Potency [5] | Potency [7] | Potency [8] | Potency [19] | outcome [11] | Potency [12] | Potency [13] | activity change, positive = activation [14] 3.01% | Potency [20] | Potency [16]
active: Potency [6] 54.5 µM

O=C(O)CC(Cl)C(=O)O (configuration not stated)
inactive: Potency [1] | Potency [2] | Potency [3] | Potency [4] | Potency [5] | Potency [6] | Potency [7] | Potency [8] | Potency [18] | Potency [9] | Potency [19] | outcome [11] | Potency [12] | Potency [13] | activity change, positive = activation [14] 7% | Potency [20] | Potency [15] | Potency [16]

CCOc1nc(F)cc2nc(S(=O)(=O)Nc3c(Cl)cccc3Cl)nn12
inactive: Potency [1] | Potency [2] | Potency [3] | Potency [4] | Potency [5] | Potency [6] | Potency [7] | Potency [9] | Potency [19] | outcome [11] | Potency [20] | Potency [16] | Potency [17]

ClC=C(Cl)Cl
inactive: Potency [1] | Potency [2] | Potency [3] | Potency [4] | Potency [5] | Potency [6] | Potency [7] | Potency [8] | Potency [9] | Potency [10] | Potency [19] | outcome [11] | Potency [12] | Potency [13] | activity change, positive = activation [14] -0.0629% | Potency [20] | Potency [15] | Potency [16] | Potency [17]

C=CCCl
inactive: Potency [1] | Potency [2] | Potency [3] | Potency [4] | Potency [5] | Potency [6] | Potency [9] | Potency [10] | Potency [19] | outcome [11] | Potency [12] | Potency [20] | Potency [15] | Potency [16] | Potency [17]

Source: PubChem BioAssay (Tox21)
